# Screening data: PubChem, National Center for Advancing Translational Sciences (NCATS)
# The list is not random: actives were taken first. Their share in the collection is about 5.2%.
# Tau ThT inhib: qHTS for Inhibitors of Tau Fibril Formation, Thioflavin T Binding. hit rate 2.1% among 270,000. recombinant tau K18 P301L, heparin-induced fibrillization, ThT fluorescence. Potency, µM (top dose mostly 57.4 µM), actives largely listed as inhibitors; further: nearly all actives have a fitted effect of over 55% in size
# Target sequence (P10636 561-689 P618L limits assumed): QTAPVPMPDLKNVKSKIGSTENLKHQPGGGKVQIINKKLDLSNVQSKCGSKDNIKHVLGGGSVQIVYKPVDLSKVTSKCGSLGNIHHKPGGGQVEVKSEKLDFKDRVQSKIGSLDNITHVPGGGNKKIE
#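 Tau K18 P301L fragment (15 uM unlabeled plus 0.24 uM Alexa 594-labeled) in 100 mM sodium acetate pH 7 with compound, fibrillization induced by 20 uM heparin for 6 hr at 37 C. Thioflavin T (30 uM) added, fluorescence read after 1 hr (ex 450, em 510 nm).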
# FBPA coupling cs: qHTS Assay for Inhibitors of Fructose-1,6-bisphosphate Aldolase from Giardia Lamblia: Coupling assay counterscreen | activity change, negative = inhibition, % at 58.2 µM, hits read low | coupling enzyme system counterscreen, AmpLite Red fluorescence | hit rate 0.67% among 290,000; in the data active means activity change below about -30%
#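 Counterscreen lacking aldolase: glyceraldehyde-3-phosphate coupling-enzyme reagent preincubated 10 min at RT with compound (at 57.5 uM final), then substrate/coupling system with AmpLite Red added; fluorescence read at 525/598 nm after 20 min RT.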
# Sfp inh: qHTS Assay for Inhibitors of Bacillus subtilis Sfp phosphopantetheinyl transferase (PPTase); hit rate 3.5% among 310,000; AID 1490, 2009; 4'-phosphopantetheinyl transferase ffp (Bacillus subtilis), Q9F4F7; Potency, µM, actives largely listed as inhibitors; Biochemical Sfp PPTase activity, qHTS;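 further: the enzyme is Sfp with the accession as filed and its product quenches rhodamine fluorescence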
#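 Fluorescence-quenching assay with 15 nM Sfp, 5 uM rhodamine-CoA and 12.5 uM BHQ-2-labelled ybbR peptide in pH 7.6 Hepes/MgCl2 buffer. Enzyme was pre-incubated with compound for 15 min at room temperature. Rate was taken from the 30-min fluorescence change (525/598 nm).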
# Tau fibril FP: qHTS for Inhibitors of Tau Fibril Formation, Fluorescence Polarization | Potency, µM (doses to about 57.7 µM), hits mostly inhibitors | AID 1468, 2008 | hit rate 0.39% among 280,000 | K18 P301L tau heparin fibrillization, Alexa594 FP, 6 h | Microtubule-associated protein tau (Homo sapiens), P10636; further: nearly all actives have a fitted effect of over 55% in size
#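 Compound effects on tau fibrillization are measured by Alexa 594 fluorescence polarization (ex 555, em 632 nm). K18 P301L tau is used at 15 uM with 0.24 uM labeled tracer, and 20 uM heparin induces aggregation over 6 hr at 37 C.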
# Tau fluor counter: Counterscreen qHTS for Inhibitors of Tau Fibril Formation, Fluorescence Polarization; AID 1463, 2008; tau K18 P301L (four-repeat tau fragment) Alexa594 fluorescence, heparin fibrillization; Potency, µM (series often up to 57.7 µM); hit rate 0.93% among 280,000; further: nearly all actives have a fitted effect of over 55% in size
#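 Human K18 P301L tau (15 uM unlabeled plus 0.24 uM Alexa 594-labeled, final) in 100 mM sodium acetate pH 7 was mixed with compound and 20 uM heparin and incubated 6 hr at 37 C.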
# Sfp inh conf: Confirmation qHTS Assay for Inhibitors of Bacillus subtilis Sfp phosphopantetheinyl transferase (PPTase). shares compounds with Sfp inh. Sfp PPTase enzymatic assay, qHTS titration. Potency, µM (titrated, usually from 114 µM), usual class: inhibitors. hit rate 79% among 380. AID 2701, 2010
# Target sequence (Q9F4F7 whole entry, looked up): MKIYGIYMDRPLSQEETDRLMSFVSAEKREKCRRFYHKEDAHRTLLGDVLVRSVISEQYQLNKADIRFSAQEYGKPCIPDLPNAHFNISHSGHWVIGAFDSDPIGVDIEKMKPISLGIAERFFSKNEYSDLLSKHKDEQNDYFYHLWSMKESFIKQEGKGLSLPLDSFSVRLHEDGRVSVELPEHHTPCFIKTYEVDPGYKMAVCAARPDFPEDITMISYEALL
# Sfp PPTase gel: Gel-Based Assay for Inhibitors of Bacillus subtilis Sfp phosphopantetheinyl transferase (PPTase); hit rate 20% among 210; Potency, µM, actives largely listed as inhibitors; purified Sfp, gel-based phosphopantetheinylation read-out; shares compounds with Sfp inh; AID 2707, 2010;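 active means potency below 100 µM; inconclusive means dose-dependent response but potency above 100 µM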;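 further: potency is an IC50 for inhibitors of Sfp transfer activity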
# Numbers stand for hits; 0 = inactive; ? = inconclusive; - = not tested or not shown; ! = not active in a repeat; [ ] = dose if it differs, or a comment. Unless noted, the call rests on the fitted dose curve; in most records, active means well fitted curve in the direction sought with a large enough effect; inconclusive means small, poorly fitted or top-dose-only effect, or another doubt; inactive means no such curve, though single readings can be large; an effect the other way counts as inactive or inconclusive.
SMILES,Tau ThT inhib,FBPA coupling cs,Sfp inh,Tau fibril FP,Tau fluor counter,Sfp inh conf,Sfp PPTase gel
Nc1ccccc1Sc1nc2ccccc2[nH]1,28.2µM,0,7.94µM,?,28.2µM[quencher],37.3µM,-
CCOc1ccc(C(=O)CC(NCc2cccs2)C(=O)O)cc1 (stereo not drawn),?,0,11.2µM,?,0,37.3µM,-
COc1ccc(S(=O)(=O)NCC(c2ccco2)N2CCN(c3ccccc3F)CC2)cc1C (stereo not drawn),0,-,-,0,0,-,-
CCOC(=O)c1c(CSC(=N)N)n(C)c2cc(Br)c(OC(C)=O)cc12,?,0,0,0,?,-,-
CCOC(=O)c1sc2ccccc2c1S(=O)(=O)Nc1ccc(CC)cc1,0,-,-,0,0,-,-
COc1ccc(-c2nc3sc(CCNC(=O)c4ccc(Br)o4)c(C)n3n2)cc1,?,-,-,0,0,-,-
COc1ccc(/C=C/C(=O)NCC2COc3ccccc3O2)cc1OC (stereo not drawn),?,0,0,0,0,-,-
CCN1CCN(C(=S)c2ccc(OC)cc2)CC1,0,0,11.2µM,0,0,14.8µM,0
Cc1nc(N2CCN(S(=O)(=O)c3ccccc3C#N)CC2)c2c(-c3cccs3)csc2n1,0,0,0,0,0,-,-
O=C(NCCCN1CCOCC1)c1sc2cc([N+](=O)[O-])ccc2c1Cl,28µM,-60,0.89µM,?,0,2.4µM,-
C=CC1=C(C(=O)O)N2C(=O)[C@@H](NC(=O)C(N=O)c3csc(N)n3)[C@H]2SC1 (stereo partly drawn),0,0,32µM,0,0,42µM,56µM
CCN(CC)C(=O)CSc1nnc2sc3ccccc3n12,0,0,0,0,0,-,-
CCOC(=O)C[n+]1c(C)sc2ccc(OC)cc21,28.2µM,0,1µM,?,0,6.63µM,0
COC(=O)C(CC(=O)c1ccc(Br)cc1)n1ccnc1 (stereo not drawn),?,0,1.6µM,0,0,8.3µM,-
COc1cccc(CNC(=O)c2ccc(NC(=O)N3CCCCc4ccccc43)cc2)c1,0,-,-,0,0,-,-
CCOC(=O)c1c(-c2ccc(C)o2)csc1NC(=O)CSc1nnnn1-c1ccccc1,0,0,3.55µM,0,0,9.37µM,-
Cn1c(SCC(=O)c2cc3ccccc3o2)nnc1-c1ccccc1,?,0,12.6µM,0,0,52.7µM,-
CCC(NC(=O)NCc1ccccc1)(C(F)(F)F)C(F)(F)F,0,0,0,?,0,-,-
O=C(CSc1nnc(SCC(=O)c2ccco2)s1)c1ccco1,0,0,14.1µM,0,0,46.9µM,?
CCOC(=O)c1c(NC(=O)c2ccccc2)sc2c1CCc1ccccc1-2,?,0,1.3µM,?,0,13µM,-
COc1cc(C2NC(=O)N(C)C3=C2C(=O)N(c2ccccc2)C3)ccc1O (stereo not drawn),0,-,-,0,0,-,-
Cc1ccc(Nc2nc(-c3sc(NC(=O)c4ccco4)nc3C)cs2)cc1,4µM,0,16µM,0,?,53µM,?
CCCN1C(=O)/C(=C2/C=Cc3ccccc3N2CC)SC1=S,?,0,0,0,?,-,-
Cn1c(NCc2cc(Br)ccc2O)nc2ccccc21,0,0,0,?,0,-,-
C=C1C(=O)[C@]23[C@H](O)[C@H]1CC[C@H]2[C@@]12COC3(O)[C@H](O)[C@@H]1C(C)(C)CC[C@@H]2O,0,0,13µM,0,0,26µM,?
SMILES,Tau ThT inhib,FBPA coupling cs,Sfp inh,Tau fibril FP,Tau fluor counter,Sfp inh conf,Sfp PPTase gel
Cc1cccc2cc3c(nc12)SC(=NCC1CCCO1)N(Cc1ccco1)C3 (stereo not drawn),?,0,3.5µM,0,0,6.6µM,6.2µM
COc1ccccc1N1CCN(C(=O)c2oc3cc(C)cc(C)c3c2C)CC1,?,0,2µM,0,0,46.9µM,0
CCN(CC)c1ccc(C2C(C(N)=O)=C(C)Nc3ncnn32)cc1 (stereo not drawn),0,-,-,0,0,-,-
COC(=O)Cn1c(-c2ccc(OC)cc2)c(-c2ccc(OC)cc2)nnc1=O,-,0,50µM,-,-,0,-
NNc1nncc2ccccc12,?,-59!,5µM!,?,0,?,74µM
CCN(CC)C(=O)c1ccc(Oc2ccc([N+](=O)[O-])cc2Cl)cc1,0,0,0,0,0,-,-
O=C(Nc1ccccn1)c1sc2cc([N+](=O)[O-])ccc2c1Cl,-,0,6.3µM,-,-,3.7µM,-
c1ccc(-c2csc(NC3=NCCCCC3)n2)cc1,0,0,0,0,0,-,-
CC=CC1=C(C(=O)O)N2C(=O)[C@H](NC(=O)[C@H](N)c3ccc(O)cc3)[C@@H]2SC1,22µM,0,40µM,?,0,37µM,19µM
COC(=O)C1=C(C(=O)OC)[C@@H]2N(Cc3ccccc3)c3ccccc3[C@@]23C[C@@H](C(=O)OC)N(S(=O)(=O)c2ccc4c(c2)OCCN4C)C3=N1,0[11.5 µM],0,0,0[11.6 µM],0[11.6 µM],-,-
CCOC(=O)c1c(C)[nH]c(C2=NNC(=NC3CC3)SC2)c1C,15.8µM,0,7.08µM,?,?,41.8µM,-
O=C(Cn1cc(S(=O)(=O)Cc2ccccc2)c2ccccc21)N1CCOCC1,-,-,0,-,-,-,-
N[C@@H](C(=O)N[C@@H]1C(=O)N2C(C(=O)O)=C(Cl)CS[C@H]12)c1ccccc1,28µM,0,50µM,?,0,74µM,56µM
CCc1ccc(OCc2ccccc2C(=O)Nc2ccc3nc(C)cc(N)c3c2)cc1,?,0,12.6µM,?,?,46.9µM,-
CCOC(=O)c1c(NC(=O)c2ccccc2Cl)sc2c1CCc1ccccc1-2,?,0,11µM,0,0,9.4µM,-
Cc1cccc(Nc2nc(NCc3ccco3)c3ccccc3n2)c1,0,0,2.51µM,?,?,37.3µM,0
O=C(Nc1ccccc1)Nc1nnc(Cc2ccc([N+](=O)[O-])cc2)s1,0,0,?,?,?,-,-
NC(=O)N1c2ccccc2CC(=O)c2ccccc21,?,-32.4!,35.5µM!,0,0,46.9µM,0
C=CCN1CCc2nc(N)sc2CC1,?,0,56µM!,?,0,59µM,?
O=C(Cn1c(=O)c2ccccc2n(CC(=O)Nc2ccc(F)cc2)c1=O)NCCc1ccccc1,0,-,-,?,0,-,-
COc1ccccc1/C=N/NC(=O)c1ccc(NC(=O)c2cccc([N+](=O)[O-])c2)cc1,?,0,0,0,0,-,-
CCN(CC)c1ccc(/C=C/c2nc3ccccc3s2)cc1,?,0,18µM,0,?,33µM,0
Cc1ccc(NC(=O)CCCn2c(=O)c3cccn3c3cccnc32)cc1C,0,-,-,?,0,-,-
